According to PubChem BioAssay (NCI):
About 83,000 compounds went through this panel and 20% of them were active in at least one assay; those are over-represented in the sample as a whole.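 Treatment: one concentration, 48 hours, 96-well format. Scoring: percent growth, with anything below 10 considered active.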 Calls of active or inactive are those of the source.

Experiments:
Experiment in all cases: NCI-60 one-dose screen, 48 h (100 = growth as untreated, 0 = no growth, -100 = all killed)
Conditions in all cases: 10 µM unless noted
[1] = system: HCT-15 colon
[2] = system: HT29 colon
[3] = system: SNB-75 CNS
[4] = system: SNB-19 CNS
[5] = system: U251 CNS
[6] = system: PC-3 prostate
[7] = system: SK-MEL-5 melanoma
[8] = system: UACC-62 melanoma
[9] = system: LOX IMVI melanoma
[10] = system: SK-MEL-28 melanoma
[11] = system: SK-MEL-2 melanoma
[12] = system: EKVX NSCLC
[13] = system: SN12C renal
[14] = system: UO-31 renal
[15] = system: TK-10 renal
[16] = system: ACHN renal
[17] = system: CAKI-1 renal
[18] = system: A498 renal
[19] = system: CCRF-CEM leukemia
[20] = system: MOLT-4 leukemia

Measured: growth

O=C(Nc1ccc(F)cc1)c1ccccc1
inactive: [1] 96.6% | [2] 114% | [3] 106% | [4] 101% | [5] 102% | [6] 108% | [7] 101% | [8] 90.8% | [9] 105% | [10] 101% | [11] 106% | [12] 101% | [13] 102% | [14] 94.3% | [15] 95.7% | [16] 101% | [17] 91.6% | [18] 92.4% | [19] 100% | [20] 97.8%

C#C[C@]1(O)CC[C@H]2[C@@H]3CC=C4c5nc(Nc6ccccc6[N+](=O)[O-])sc5CC[C@]4(C)[C@H]3CC[C@@]21C
inactive: [1] 35.3% | [2] 55.7% | [3] 17.9% | [4] 76.6% | [5] 39.7% | [6] 41.8% | [7] 60.6% | [8] 67.8% | [9] 73.1% | [10] 62.1% | [11] 56.7% | [12] 67.4% | [13] 79.5% | [14] 63.1% | [15] 72.4% | [16] 70.7% | [17] 38.9% | [18] 11.7% | [19] 61.9% | [20] 43.7%

CCCC(NC(=O)OCc1ccccc1)C(=O)O (stereo not given)
inactive: [1] 103% | [2] 104% | [3] 84% | [4] 99.4% | [5] 104% | [6] 93.8% | [7] 90.1% | [8] 89.6% | [9] 99.5% | [10] 92.8% | [11] 128% | [12] 96.5% | [13] 74.3% | [14] 65.1% | [15] 117% | [16] 108% | [17] 82.9% | [18] 80% | [19] 118% | [20] 111%

NS(=O)(=O)c1ccc(CCN2C(=O)/C(=C\c3ccccc3)C=C2c2ccc(Cl)cc2)cc1
inactive: [1] 99.2% | [2] 107% | [3] 59.3% | [4] 87% | [5] 98.9% | [6] 90% | [7] 98.7% | [8] 81.9% | [9] 99.8% | [10] 101% | [11] 102% | [12] 88.5% | [13] 90.6% | [14] 65.8% | [15] 113% | [16] 97% | [17] 65.1% | [18] 65.6% | [19] 101% | [20] 94.8%

O=C1Nc2ccccc2/C1=C/C(=O)c1ccc(N2CCOCC2)cc1
inactive: [1] 93% | [2] 83.4% | [3] 90.5% | [4] 93.9% | [5] 81.9% | [6] 84.6% | [7] 101% | [8] 83.2% | [9] 88.9% | [10] 107% | [11] 99% | [12] 98% | [13] 93.7% | [14] 59.6% | [15] 102% | [16] 72.7% | [17] 78.4% | [18] 89.7% | [20] 47.8%
active: [19] 9.92%

CC(C)c1ccc(C(=O)Nc2nc3ccc(O)cc3s2)cc1
inactive: [2] 30.4% | [3] 63.7% | [4] 53.8% | [5] 58.4% | [6] 42.4% | [8] 10.8% | [10] 26.5% | [11] 78% | [12] 37.4% | [13] 39.4% | [14] 22.1% | [15] 70.3% | [16] 21.3% | [18] 38% | [19] 29.2% | [20] 13.5%
active: [1] 7.82% | [7] -6.4% | [9] -25.9% | [17] -5.74%

C=C(C)C1CCC2(C(=O)O)CCC3(C)C(CCC4C5(C)CCC(OC(=O)NCc6ccccc6)C(C)(C)C5CCC43C)C12 (stereo not given)
inactive: [1] 40.8% | [2] 43.5% | [3] 75.7% | [4] 65.4% | [5] 40.6% | [6] 41.2% | [7] 28.4% | [8] 33.9% | [9] 39.8% | [10] 61.5% | [11] 54.6% | [12] 29.1% | [13] 42.3% | [14] 40.3% | [15] 59.2% | [16] 30.3% | [17] 16.1% | [18] 56.3% | [19] 36.6% | [20] 29.4%

O=C1COCCN1c1ccc(NCc2cn(Cc3ccccc3)c3ccccc23)cc1
inactive: [1] 90.7% | [2] 109% | [3] 81.7% | [4] 93.2% | [5] 86.8% | [6] 89% | [7] 91.5% | [8] 21.6% | [9] 92% | [10] 102% | [11] 97.6% | [12] 94.4% | [13] 96.2% | [14] 63% | [15] 12.3% | [16] 101% | [19] 96.4% | [20] 102%
active: [17] -9.69% | [18] -88.4%

COc1cc2c(c(Br)c1N)-c1cc(Br)c(N)cc1C2=O
inactive: [1] 81.3% | [2] 86.2% | [3] 25.9% | [4] 69.1% | [5] 57.3% | [6] 93.2% | [7] 56.5% | [8] 74.9% | [9] 68.8% | [10] 81.4% | [11] 108% | [12] 34.8% | [13] 39.9% | [14] 51.7% | [15] 27.2% | [16] 57.6% | [17] 74.3% | [18] 61.7% | [19] 86% | [20] 97.2%

CC1(C)S[C@@H]2[C@H](NC(=O)[C@H](C(=O)O)c3cccs3)C(=O)N2[C@H]1C(=O)O
inactive: [1] 98.7% | [2] 102% | [3] 104% | [4] 105% | [5] 94.4% | [6] 99.2% | [7] 106% | [8] 102% | [9] 99.4% | [10] 116% | [11] 98.2% | [12] 93.1% | [13] 104% | [14] 85.6% | [15] 103% | [16] 95.2% | [17] 93.2% | [18] 118% | [19] 105% | [20] 125%

Cc1cc(N2CCCCCC2)nc(N2CCN(CC(=O)Nc3ccc4c(ccn4Cc4ccccc4)c3)CC2)n1
inactive: [1] 30.8% | [3] 69.6% | [4] 67.3% | [5] 39.2% | [6] 29% | [7] 46.9% | [8] 49.2% | [9] 44.1% | [10] 51.8% | [11] 52.8% | [12] 56% | [13] 57.1% | [14] 27.7% | [15] 83.4% | [16] 55.1% | [17] 33.3% | [19] 50.2% | [20] 41.1%
active: [2] 6.45% | [18] 8.99%

Clc1ccccc1/C=N\Nc1ccccn1
inactive: [1] 77.6% | [2] 94.3% | [3] 74.8% | [4] 90.6% | [5] 95.4% | [6] 104% | [7] 89.2% | [8] 85.3% | [9] 93% | [10] 99.2% | [11] 92.8% | [12] 76.2% | [13] 92.2% | [14] 66.8% | [15] 66.7% | [16] 87.7% | [17] 80.2% | [18] 110% | [19] 95.1% | [20] 83.5%

O=C(COc1cccc(/C=C2\Oc3ccccc3C2=O)c1)c1ccc([N+](=O)[O-])cc1
inactive: [1] 94.2% | [2] 108% | [3] 81.7% | [4] 91.3% | [5] 93.6% | [6] 86.6% | [7] 99% | [8] 72.2% | [9] 88.6% | [10] 135% | [11] 92.1% | [12] 95% | [13] 92.6% | [14] 81.2% | [15] 119% | [16] 101% | [17] 108% | [18] 100% | [19] 63.1% | [20] 72%

COc1cc(OC)cc(C(=O)Nc2cc(-c3cccnc3)nc(NCCCN3CCOCC3)n2)c1
inactive: [1] 90.6% | [2] 85.2% | [3] 109% | [4] 98.7% | [5] 90.6% | [6] 85.4% | [7] 68.3% | [8] 97.6% | [9] 88.1% | [10] 101% | [11] 84.1% | [12] 103% | [13] 86.4% | [14] 53.6% | [15] 95.5% | [16] 103% | [17] 101% | [18] 83.3% | [19] 90.8% | [20] 82.3%

COc1ccc(NC(=S)NNc2ccc(-c3ccc(OC)c(OC)c3)nn2)cc1
inactive: [1] 107% | [2] 109% | [3] 74.4% | [4] 97.1% | [5] 76.6% | [6] 104% | [7] 101% | [8] 102% | [9] 97.8% | [10] 113% | [11] 106% | [12] 104% | [13] 100% | [14] 83.3% | [15] 105% | [16] 102% | [17] 77% | [18] 83.4% | [19] 103% | [20] 96.3%

COc1cccc(-c2[nH]c(=S)ncc2C(=O)c2ccccc2)c1
inactive: [1] 50.8% | [2] 46.8% | [3] 66.6% | [4] 82.9% | [5] 85% | [6] 91.6% | [7] 83.2% | [8] 74.3% | [9] 72.4% | [10] 81.4% | [11] 99.9% | [12] 86.9% | [13] 94.4% | [14] 75.9% | [15] 100% | [16] 91.1% | [17] 58.9% | [18] 75% | [19] 93.7% | [20] 76.8%

O=C(Nc1ccc(Oc2ccc(F)cc2)c(Cl)c1)c1cnccn1
inactive: [1] 47.7% | [2] 23.7% | [3] 47.7% | [4] 63.7% | [5] 38.2% | [6] 76% | [7] 49.5% | [8] 50.3% | [9] 51.5% | [10] 76.9% | [11] 53.6% | [12] 78% | [13] 69.8% | [14] 65% | [15] 85.8% | [16] 94.1% | [17] 49.7% | [18] 67.7% | [19] 64.1% | [20] 45.1%
